Shiga toxin inh: A qHTS for Small Molecule Inhibitors of Shiga Toxin; Vero cells, Shiga toxin protein synthesis inhibition reporter; inhibition, % at 38.7 µM; 9.2% of 290,000 active; AID 2315, 2010; in the data active = inhibition mostly above about 28%, no sharp cut-off; inactive = mostly below about 43%; note: 0% is about no effect
FMDV inh: High Throughput Screening for Foot and Mouth Disease Virus Antivirals; 1.2% of 410,000 active; Potency, µM (titrated, usually from 57.9 µM), inactives show top-dose activity change, negative = inhibition, hits mostly inhibitors; FMDV antiviral cell-based qHTS; calls by dose curve; tested in HEK293T cells; note: read-out not given here; potency is the fitted concentration of half-maximal effect; % is set by controls: 0 for no effect and ±100 for the full control effect; nearly all actives have a fitted effect of over 45% in size
Cycloheximide cs: Cycloheximide Counterscreen for Small Molecule Inhibitors of Shiga Toxin; cell reporter, cycloheximide protein synthesis inhibition counterscreen; max response, %; 12% of 300,000 active; AID 2314, 2010; in the data active = max response mostly above about 13%, no sharp cut-off; inactive = mostly below about 14%; note: read at 38.3 µM for the half of the compounds with a filed dose; 0% is about no effect
HCV inhibitor: qHTS Assay for Inhibitors of Hepatitis C Virus (HCV). Huh7.5.1 HCVcc-Cre infection, luciferase reporter, 44 h. 3.4% of 340,000 active. AID 651820, 2012. Potency, µM (top dose mostly 41.8 µM), without a hit: at the highest dose activity change, negative = inhibition, usual class: inhibitors; active = well fitted inhibition curve with a large enough effect; inconclusive = small, poorly fitted or top-dose-only effect, or another doubt; inactive = no such curve, though single readings can be large or run the other way; note: potency is the fitted concentration of half-maximal effect; % is set by controls: 0 for no effect and ±100 for the full control effect
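1,000 cells/well; 4 h culture; + compound; + HCVcc-Cre (~0.5 moi); 44 h; luciferase substrate, RT 15 min; read 15 sec.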
LASV entry inh: qHTS for Inhibitors of binding or entry into cells for Lassa Virus; Lassa virus pseudotype entry inhibition, cell reporter; Potency, µM (highest dose often 37.9 µM), without a hit: top-dose activity change, negative = inhibition, usual class: inhibitors; 1.2% of 300,000 active; AID 540256, 2011; calls by dose curve; tested in HEK293 cells; note: potency is the fitted concentration of half-maximal effect; % is set by controls: 0 for no effect and ±100 for the full control effect; nearly all actives have a fitted effect of over 50% in size
Marburg entry inh: qHTS for inhibitors of binding or entry into cells for Marburg Virus | Marburg virus pseudotyped entry inhibition, cell reporter | Potency, µM (titrated, usually from 37.8 µM), inactives show at the highest dose activity change, negative = inhibition, usual class: inhibitors | 1.8% of 300,000 active; calls by dose curve; tested in HEK293 cells; note: potency is the fitted concentration of half-maximal effect; % is set by controls: 0 for no effect and ±100 for the full control effect
An asterisk follows results filed as active; ? = inconclusive; · = not tested or not shown; + = active, no number; [ ] = remark or other dose. Rows were chosen to be rich in hits. Some 13% of all compounds tested hit in one or more screens of this group.

SMILES | Shiga toxin inh | FMDV inh | Cycloheximide cs | HCV inhibitor | LASV entry inh | Marburg entry inh
Cc1ccc(Nc2nc(C(=O)N3CCC(C(=O)N4CCN(C)CC4)CC3)cs2)cc1 | 17 | 52% | 19* | -10% | ? | ?
O=C(c1cccc(C(F)(F)F)c1)C1CCCN(Cc2ccccc2O)C1 (stereo not given) | -9 | -11% | 5 | 3% | -1% | -12%[46.1 µM]
COc1ccc(C(=O)N2CCCC2(C#N)c2ccccc2)cc1[N+](=O)[O-] (stereo not given) | 18 | ? | -1 | 14µM* | · | ·
O=C(CSc1ccc(Br)cc1)N1CCOCC1 | 46* | 19% | 27* | 6% | 24%[46.1 µM] | ?
O=C(CCc1nnc2n(Cc3ccc(Cl)cc3)c(=O)c3ccccc3n12)NCCN1CCCC1 | -2 | 5% | -3 | 3.5µM* | ? | 10µM*
O=C(/C=C/c1ccccc1)NC1CCS(=O)(=O)C1 (stereo not given) | -3 | -23% | 7 | -1% | 10% | ?
CCOc1cc(/C=N/NC(=O)c2cc(-c3cccc(OC)c3)nc3ccccc23)ccc1O | · | ? | · | -21% | ? | ?
COc1cccc(/C=C/C(=O)Nc2ccc3[nH]c(=O)[nH]c3c2)c1 | 0 | -12% | -3 | -9% | · | ·
CCc1ccc(N(C(C)=O)c2nc(CCl)cs2)cc1 | 48 | -16% | 29* | -12% | -6%[46.1 µM] | 13%[46.1 µM]
O=C1C(=Cc2ccco2)C(=O)c2ccccc21 | 14 | 29% | 37* | 1% | 2% | ?
CCCCCCn1ccc(=N)cc1 | -9 | 0% | 7 | 0.79µM* | ? | 13µM*
CN(C)C1CN(Cc2cn(Cc3ccc(C(F)(F)F)cc3)nn2)S(=O)(=O)C1 (stereo not given) | · | -16% | · | · | · | ·
Cc1cccc(C(=O)OCC(=O)Nc2ccccc2C(=O)NC2CC2)c1 | · | 0% | · | -14% | · | ·
COc1cccc(-c2cc(C(=O)Nc3ccc(OC)cc3OC)no2)c1 | · | -4% | · | · | 17%[46.1 µM] | -11%[46.1 µM]
Nc1c(Cl)cc(Cl)cc1C(=O)OCC(=O)N1CCCC1=O | · | 1% | · | 5% | -21% | -5%[46.1 µM]
N#C/C(=N\Nc1ccc(F)cc1)C(=N)N1CCCCC1 | 112* | · | 47* | -18% | ? | ?
CCCCOc1ccc(CSCCN)cc1Cl | 73* | 43% | 23* | ? | · | ·
N#CC1(c2ccc(NC(=O)c3ccccc3F)cc2)CCCC1 | 62* | -26% | 45* | ? | ? | ?
O=C(Cc1cccs1)Nc1ccccc1F | 91 | 37% | 18* | 18% | ? | ?
Cc1ccc(Cl)cc1Nc1nc(-c2sc(NC(=O)c3ccco3)nc2C)cs1 | -18 | 1% | -3 | 8.9µM* | · | ·
COCCN1C(=O)N(c2ccc(OC)cc2)C(=O)C1CC(=O)Nc1cccc(F)c1 (stereo not given) | -7 | 4% | -3 | 17% | · | ·
O=S(=O)(Nc1nc2ccccc2nc1N1CCN(c2ccccn2)CC1)c1ccc(Cl)cc1 | 38 | -5% | 15* | -1% | · | ·
CCCNC(=O)COc1ncnc2sccc12 | 2 | -11% | 15 | -13% | ? | -2%[46.1 µM]
CC(C)NC(=O)N1CCCC2(CCN(S(=O)(=O)c3ccccc3)CC2)C1 | · | -7% | · | · | · | ·
COc1ccc2sc(N(CCCN(C)C)C(=O)c3nc4ccccc4s3)nc2c1 | 10 | 0% | 14 | 4% | 28% | 10%[46.1 µM]
SMILES | Shiga toxin inh | FMDV inh | Cycloheximide cs | HCV inhibitor | LASV entry inh | Marburg entry inh
O=C(O)CC/C(=C\c1cc([N+](=O)[O-])ccc1Cl)c1nc2ccccc2s1 | -7 | -11% | -3 | -10% | -9% | 7%
CCN(CC)S(=O)(=O)c1cc(NC(=O)CNc2cccc(S(=O)(=O)N3CCOCC3)c2)ccc1C | · | -27% | · | 5.6µM* | ? | ?
COc1ccc(Nc2cc(C)nc(NCc3ccccc3)n2)cc1 | 22 | ? | 1 | ? | ? | ?
CCOc1ccc(NS(=O)(=O)c2ccc3ncsc3c2)cc1 | -4 | 10% | 1 | -5% | -3%[46.1 µM] | -21%[46.1 µM]
Cc1ccccc1OCC(=O)Nc1ccc2c(c1)OCCO2 | 108* | 39% | 51* | -6% | · | ·
CCCNC(=O)CSc1nc(-c2cccs2)cc(C(F)(F)F)n1 | 15 | -9% | -2 | 4µM* | 4% | 11%
O=C(/C=C/Nc1ccc(Oc2ccccc2Cl)cc1)c1ccco1 | 117* | 13% | 37* | -27% | ? | ?
COc1ccc(Nc2nc(C)nc3c2oc2ccccc23)c(OC)c1 | -2 | ? | -1 | ? | ? | ?
COc1cccc(NC(=O)CSc2nc3ccccc3c(=O)n2Cc2cccs2)c1 | 17 | 49% | 6 | ? | -13% | ?
CC(C)C(C(=O)NC(C)(C)C)N(CCN1CCOCC1)C(=O)CNS(=O)(=O)c1ccccc1 (stereo not given) | -4 | 21% | -2 | 9% | 13% | -21%[46.1 µM]
Oc1sc(C=Nc2ccc(F)cc2)c2ccccc12 | 13* | 41% | 57* | ? | -18% | -13%
O=C(NCc1nc2ccccc2[nH]1)c1c(F)c(F)c(F)c(F)c1F | 12 | -9% | -5 | -13% | 2% | ?
O=C(CN(c1cccc(C(F)(F)F)c1)S(=O)(=O)c1ccc(Cl)c([N+](=O)[O-])c1)NCc1ccccc1 | 17 | -19% | -3 | ? | ? | 23µM*
c1ccc(-c2nn3cnnc3c3ccccc23)cc1 | 5 | -18% | 11 | ? | · | ·
COc1ccc(C(=O)Nc2nc(C)c(C(C)=O)s2)cc1S(=O)(=O)N1CCOCC1 | · | -10% | · | -16% | · | ·
COc1ccc(CNC(=O)C[C@H]2C[C@H](C(=O)N3CCCCC3)[C@@]3(C)c4[nH]c5ccc(Cl)cc5c4CCN3C2=O)cc1OC | · | -28% | · | 14µM* | · | 2%
COc1ccccc1CNc1ncccc1[N+](=O)[O-] | -3 | 9% | 1 | 6% | · | ·
Cc1ccc(Nc2nc(-c3ccc(S(=O)(=O)N4CCCC4)cc3)cs2)cc1C | 23 | ? | -2 | 4µM* | ? | ?
N#CCn1cnc2c(oc3ccccc32)c1=O | 10 | 5% | 13* | 20% | · | ·
COc1ccccc1-n1cc([C@@H]2C[C@H]3CN(c4ccccc4)C(=O)[C@]34CCCN24)cn1 | -3 | -7% | -2 | 5.6µM* | ? | 10µM*
O=C(Cc1c(Cl)cccc1Cl)Nc1ccc(S(=O)(=O)Nc2ncccn2)cc1 | -13 | 5% | -6 | ? | -37% | 4%[46.1 µM]
COc1ccc(Cn2c(CNC(=O)c3ccc(N(C)C)cc3)nc3cccnc32)cc1 | · | 6% | · | · | -11%[46.1 µM] | ·
CCN(CC)CCCN1C(=O)C(=O)/C(=C(/O)c2ccc3c(c2)OCCO3)C1c1ccco1 (stereo not given) | 45 | 51% | 46* | -1% | 2% | ?
Cn1c(C=O)c(-c2ccc3c(c2)OCCO3)c2ccccc21 | · | -20% | · | 16µM* | · | ·
COc1cccc(C(=O)OC(C)C(=O)Nc2ccc3c(c2)OCO3)c1 (stereo not given) | · | -15% | · | ? | · | ·
CC(/C=C/C(=O)c1ccc(C)cc1)=C\c1ccccc1 | 22 | 31% | 18* | -7% | ? | -1%
CCOC(=O)CC(=O)CSc1nc2c(sc(=S)n2-c2ccc(C)c(C)c2)c(=O)[nH]1 | -15 | -22% | -1 | -10% | ? | ?
O=c1c2oc3ccccc3c2ncn1Cc1ccc(Cl)cc1 | 5 | 6% | 9 | 21% | 1% | 0%[46.1 µM]

Screening data (PubChem BioAssay)
